Reference: PubChem BioAssay (EPA / NIEHS)
Inconclusive results are not listed. Active and inactive are the calls of the source. Rule for the calls: active = hit-call score of the fitted dose curve at least 0.9, where 1 is the maximum; inconclusive = response in the unintended direction; inactive = score below 0.9.

Read-out: Cytochrome P450 2B6 (Homo sapiens) (UniProt P20813)
Assay: CLD_CYP2B6_24hr: CellzDirect (CLD) Gene Expression Assay for xenobiotic metabolism (CYP2B6) at 24 hours (AID 2283686)
Description: CLD_24hr is a cell-based, multiplexed-readout assay that uses hepatocyte, a human liver primary cell, with measurements taken at 24 hours after chemical dosing in a 96-well plate.CLD_CYP2B6_24hr is one of 16 assay component(s) measured or calculated from the CLD_24hr assay. It is designed to make measurements of mRNA induction, a form of inducible reporter, as detected with chemiluminescence signals by Quantitative Nuclease Protection Assay (qNPA) technology.Data from the assay component CLD_CYP2B6_24hr was analyzed at the endpoint, CLD_CYP2B6_24hr, in the positive analysis fitting direction relative to DMSO as the negative control and baseline of activity. Using a type of inducible reporter, gain-of-signal activity can be used to understand changes in the reporter gene as they relate to the gene CYP2B6. Furthermore, this assay endpoint can be referred to as a primary readout. To generalize the intended target to other relatable targets, this assay endpoint is annotated to the cyp intended target family, where subfamily is xenobiotic metabolism.
Human hepatocyte cultures were treated daily for two consecutive days with fresh dosing solutions containing appropriate concentrations of the 320 ToxCast chemicals (chemical identities were blinded to CellzDirect and other ToxCast collaborators), vehicle control (0.2% DMSO), and positive control inducers as summarized in Table 1. Due to the large number of treatment groups and chemicals examined, the ToxCast chemicals were divided into two groups (spanning two independent cultures of hepatocytes from separate donor preparations (Hu778: ToxCast plates 1 and 2; Hu776: ToxCast plates 3 and 4). Each preparation of human hepatocyte cultures was treated with respective vehicle control, medium only control, set of six positive controls/reference chemicals for the five hepatic receptor pathways, and a subset of eight of the ToxCast chemicals (indoxacarb, pyrithiobac-sodium, norflurazon, cyhalofop-butyl, methomyl, thiram, acetochlor, and propiconazole). These replicate data, coupled with internal replicates designed within the blinded ToxCast chemical library, provided additional data to evaluate interindividual differences between hepatocyte preparations and their potential impact on chemical profiles.Cell morphology and integrity were evaluated using phase-contrast microscopy as an indicator of hepatocyte cell health (Tyson & Green, 1987). Cultures for each treatment group (i.e., media, vehicle [0.2% DMSO], positive control inducers [multiple concentrations], and the ToxCast chemicals [multiple concentrations]) were observed and cell morphology was assessed relative to vehicle control cultures at each harvest time point (0, 6, 24, or 48 h). […] Images were evaluated at the conclusion of the study to assess changes in cell integrity and account for the effects of chemical exposure on uncharacteristic changes in concentration-dependent gene expression profiles. The results from these determinations of apparent cytotoxicity were annotated (yes/no) alongside the corresponding qNPA data for reference.At the conclusion of each treatment period, hepatocyte cultures (96-well) were washed with 1 volume of HBSS, lysed by addition of 25 ul ArrayPlate lysis buffer (HTG, Tucson, AZ), and 70 ul/well of Denaturation Oil, denatured by incubation at 95C for 10 min, and frozen at approximately -70C until analysis by nuclease protection assay (qNPA) (Roberts et al., 2007). For qNPA analysis, cell lysates were thawed at 50C for approximately 30 min, qNPA probes were added, and samples were incubated at 95C for 10 min to begin the detection process by denaturing the target RNA, dissociating the duplexes and secondary structure hybridization. At the conclusion of the hybridization period, S1 nuclease reagent was added to each sample to digest all nonprotected nucleotides at 50C for 60-90 min. […]

Compound	AC50	outcome
CCN(CC)c1nc(C)cc(OP(=S)(OC)OC)n1	0.902 µM (active)	
CC(C)N1C(=O)c2ccccc2NS1(=O)=O		inactive
CC(C)=CC1C(C(=O)OCc2coc(Cc3ccccc3)c2)C1(C)C (stereo not given)	5.63 µM (active)	
CCOc1nc(F)cc2nc(S(=O)(=O)Nc3c(Cl)cccc3Cl)nn12	6.27 µM (active)	
COP(=S)(OC)Oc1ccc([N+](=O)[O-])c(C)c1	0.692 µM (active)	
CCCC(=NOCC)C1=C(O)CC(CC(C)SCC)CC1=O (stereo not given)	28.9 µM (active)	
Cc1cnc(C2=NC(C)(C(C)C)C(=O)N2)c(C(=O)O)c1 (stereo not given)		inactive
CCOP(=S)(OCC)Oc1nc(Cl)n(C(C)C)n1	0.383 µM (active)	
COCC(C)N(C(=O)CCl)c1c(C)csc1C (stereo not given)	11.9 µM (active)	
OC(c1ccc(Cl)cc1)(c1ccc(Cl)cc1)C(Cl)(Cl)Cl	4.08 µM (active)	
Cc1c(COC(=O)[C@@H]2[C@H](/C=C(\Cl)C(F)(F)F)C2(C)C)cccc1-c1ccccc1	4.37 µM (active)	
CO/N=C(/C1=NOCCO1)c1ccccc1Oc1ncnc(Oc2ccccc2Cl)c1F		inactive
Nc1cnn(-c2ccccc2)c(=O)c1Cl		inactive
Clc1nc(Cl)nc(Nc2ccccc2Cl)n1		inactive
CC(C)C1(C)N=C(c2ncccc2C(=O)O)NC1=O (stereo not given)	0.000671 µM (active)	
Nc1c(Cl)c(Cl)nc(C(=O)O)c1Cl		inactive
O=c1n(Cl)c(=O)n(Cl)c(=O)n1Cl		inactive
CNC(=O)N(C)c1nnc(C(C)(C)C)s1		inactive
Clc1cccc(C(Cl)(Cl)Cl)n1	0.325 µM (active)	
CC1(C)CON(Cc2ccccc2Cl)C1=O	20 µM (active)	

Compound	AC50	outcome
C=CCOC(=O)C(C)(C)OC(=O)c1cc(-n2c(=O)cc(C(F)(F)F)n(C)c2=O)ccc1Cl	0.173 µM (active)	
CNC(=O)Oc1cccc2ccccc12	7.28 µM (active)	
CC1(C)C(C(=O)OC(C#N)c2cccc(Oc3ccccc3)c2)C1(C)C (stereo not given)	4.44 µM (active)	
CC1(C)C(C=C(Cl)Cl)C1C(=O)OC(C#N)c1cccc(Oc2ccccc2)c1 (stereo not given)	4.4 µM (active)	
CSC(=O)c1c(C(F)F)nc(C(F)(F)F)c(C(=O)SC)c1CC(C)C	1.22 µM (active)	
Cc1ccc(N=CN(C)C=Nc2ccc(C)cc2C)c(C)c1		inactive
O=C(O)c1c(Cl)ccc2cc(Cl)cnc12		inactive
C=C(C)CN(CC)c1c([N+](=O)[O-])cc(C(F)(F)F)cc1[N+](=O)[O-]		inactive
COC(=O)NS(=O)(=O)c1ccc(N)cc1		inactive
N#Cc1c(Cl)cccc1Cl	4.46 µM (active)	
CCCN(CC)CC1COC2(CCC(C(C)(C)C)CC2)O1 (stereo not given)	9.21 µM (active)	
COC(=O)c1c(C(F)F)nc(C(F)(F)F)c(C2=NCCS2)c1CC(C)C	7.48 µM (active)	
CC(C)NC(=O)N1CC(=O)N(c2cc(Cl)cc(Cl)c2)C1=O	10.4 µM (active)	
COP(=O)(OC)O/C(C)=C/C(=O)N(C)C		inactive
CS(=O)(=O)c1cc(C(F)(F)F)ccc1C(=O)c1cnoc1C1CC1	6.01 µM (active)	
CC(C)N1C(=O)N(c2ccccc2)CSC1=NC(C)(C)C	4.23 µM (active)	
CC(C)Nc1nc(Cl)nc(NC(C)C)n1	3.26 µM (active)	
CCOP(=O)(OCC)Oc1nc(Cl)c(Cl)cc1Cl	0.405 µM (active)	
CCSC(=O)N1CCCCCC1	0.302 µM (active)	
CCCCC(C#N)(Cn1cncn1)c1ccc(Cl)cc1 (stereo not given)	9.62 µM (active)	
